Screening results: PubChem, several laboratories
CYP2C19 inhib: blocks human cytochrome P450 2C19. P33261. CYP2C19 Supersomes, luciferin-H EGE luminescence, 30 min. inhibition, % at 5 µM. 96,000 compounds, 21% hits. AID 778;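 active = CYP2C19 inhibition above a set limit at 5 µM in the primary screen, cut at about 50% in these data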;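 also: plate controls were negative control wells for no effect and 2.5 mM tranylcypromine positive control for full effect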
Cav3 T inh: human Cav3.2 channel inhibition, primary screen; Cav3.2-expressing cells, Fluo-4 calcium fluorescence FDSS; active compounds read low; B-score at 10 µM; 100,000 compounds, 4% hits; AID 449739; O95180;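 active = single-dose well whose peak fluorescence ratio is a statistical outlier from its plate by either plate-standardised score or position-corrected B-score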
CYP2C9 inhib: human CYP2C9 inhibition. inhibition, % at 5 µM. CYP2C9 Supersomes, luciferin-H conversion, luminescence. 96,000 compounds, 20% hits. P11712;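 active = blocking of liver enzyme CYP2C9 beyond about 50% at 5 µM, limit read from the data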
Target sequence (P11712 whole entry, looked up): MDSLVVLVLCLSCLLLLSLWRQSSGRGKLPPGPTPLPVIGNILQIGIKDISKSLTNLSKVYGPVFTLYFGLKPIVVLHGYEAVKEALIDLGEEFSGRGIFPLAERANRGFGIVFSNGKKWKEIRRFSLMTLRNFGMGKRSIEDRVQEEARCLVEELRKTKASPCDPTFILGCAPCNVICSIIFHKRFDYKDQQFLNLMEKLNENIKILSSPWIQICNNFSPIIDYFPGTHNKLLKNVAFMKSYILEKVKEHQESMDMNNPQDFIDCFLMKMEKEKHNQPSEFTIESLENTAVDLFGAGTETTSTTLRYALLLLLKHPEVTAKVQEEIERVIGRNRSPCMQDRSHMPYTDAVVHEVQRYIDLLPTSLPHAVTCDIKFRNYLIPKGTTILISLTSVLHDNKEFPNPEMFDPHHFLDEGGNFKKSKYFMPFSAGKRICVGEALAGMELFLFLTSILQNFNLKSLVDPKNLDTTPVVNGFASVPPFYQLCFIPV
CYP2C19 act: increases human CYP2C19 enzyme activity | activation factor at 5 µM | 96,000 tested, under 10 active | recombinant CYP2C19, luciferin-H EGE luminescence; active compounds read high; 0 = fully inhibited enzyme, 1 = untreated enzyme | P33261;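 active = activation factor of at least 2 at 5 µM in the primary screen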;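 also: 0 = wells with 2.5 mM tranylcypromine and 1 = vehicle-only wells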
CYP2C9 activ: activators of human CYP2C9; P11712; recombinant CYP2C9, luciferin-H conversion, luminescence; active compounds read high; factor 1 = untreated enzyme, 0 = blocked; activation factor at 5 µM; 96,000 compounds, 1.4% hits; AID 1024;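 active = activation factor of 2 or more for CYP2C9 at a 5 µM dose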;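 also: 0 = sulfaphenazole-blocked wells and 1 = vehicle-only wells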
Starred values were filed as active, the others as inactive. Compounds with a hit are over-represented: about 27% of the library has one in this group of screens.

CCOC(=O)c1cc2oc(C(c3nnnn3C3CCCCC3)N3CCOCC3)cc2[nH]1 (stereo not drawn) was read as Cav3 T inh -3.5*.
For Cc1nn(C)cc1/C=N/NC(=O)C(C)(C)Oc1ccc(Cl)cc1 the results were CYP2C19 inhib 18, Cav3 T inh 0.8, CYP2C9 inhib 28, CYP2C19 act 0.8 and CYP2C9 activ 0.7.
O=C(NCc1ccccn1)c1coc(=O)c(Br)c1 was read as CYP2C19 inhib 14, Cav3 T inh 1.1, CYP2C9 inhib 20, CYP2C19 act 0.9 and CYP2C9 activ 0.8.
For CCCCNC(=O)CC(C(=O)N1CCc2ccccc21)n1ccnc1 (stereo not drawn) the results were CYP2C19 inhib 74*, Cav3 T inh 1.1, CYP2C9 inhib 34, CYP2C19 act 0.3 and CYP2C9 activ 0.7.
CCOC(=O)C1(CC)CC(CSc2nc3ccccc3[nH]2)OC1=O (stereo not drawn) was read as CYP2C19 inhib 52*, Cav3 T inh 0.018, CYP2C9 inhib 82*, CYP2C19 act 0.5 and CYP2C9 activ 0.2.
`Cc1cc(O)c(C(C)C)cc1N=C1CSC(=O)N1` gave CYP2C19 inhib 3, Cav3 T inh -0.88, CYP2C9 inhib 38, CYP2C19 act 1 and CYP2C9 activ 0.6.
For CCCn1c(SCC(=O)c2ccc3c(c2)OCCO3)nnc1-c1ccco1 the results were CYP2C19 inhib 31, Cav3 T inh 0.11, CYP2C9 inhib 21, CYP2C19 act 0.7 and CYP2C9 activ 0.8.
For O=C(CCc1c[nH]c2ccccc12)NC1CC1 the results were CYP2C19 inhib 40, Cav3 T inh -0.68, CYP2C9 inhib 7, CYP2C19 act 0.6 and CYP2C9 activ 0.9.
Screening COc1ccc(NC(=O)c2ccc(NS(=O)(=O)c3c(C)noc3C)cc2)cc1OC returned CYP2C19 inhib 7, Cav3 T inh -0.049, CYP2C9 inhib 22, CYP2C19 act 0.9 and CYP2C9 activ 0.8.
Screening CC(C)(C)OC(=O)NCCCCCc1nnc(SCC(=O)Nc2cccc(Cl)c2)o1 returned CYP2C19 inhib 93*, Cav3 T inh -7.3*, CYP2C9 inhib 90*, CYP2C19 act 0.1 and CYP2C9 activ 0.1.
CCOc1ccccc1N1C(=O)CC(Sc2ncccc2C(=O)O)C1=O (stereo not drawn) was read as CYP2C19 inhib -18, Cav3 T inh 0.93, CYP2C9 inhib -30, CYP2C19 act 1.2 and CYP2C9 activ 1.3.
Screening CC(=O)NN1C(=O)/C(=C\c2ccc(C)cc2)SC1=S returned CYP2C19 inhib 52*, Cav3 T inh 2.6, CYP2C9 inhib -3, CYP2C19 act 0.5 and CYP2C9 activ 1.
`CC(C)(C)OC(=O)N1CCOCCOCCN(C(=O)OC(C)(C)C)CCOCCOCC1` gave CYP2C19 inhib -2, Cav3 T inh 1.3, CYP2C9 inhib 0, CYP2C19 act 1 and CYP2C9 activ 1.
`COc1cc2c(cc1OC)C(c1cc(OC)c(OC)c(OC)c1)NCC2` (stereo not drawn) gave Cav3 T inh 0.18.
O=S(=O)(c1ccccc1)c1nc(-c2cccs2)oc1NCC1CCCO1 (stereo not drawn) was read as CYP2C19 inhib 12, Cav3 T inh -2.9, CYP2C9 inhib -2, CYP2C19 act 0.9 and CYP2C9 activ 1.
`O=C(NC1CC2CCCC(C1)N2S(=O)(=O)c1ccccc1)c1ccccc1` (stereo not drawn) gave CYP2C19 inhib 63*, Cav3 T inh 1.8, CYP2C9 inhib 32, CYP2C19 act 0.4 and CYP2C9 activ 0.7.
CN(Cc1ccccc1)C(NC(=O)c1ccccc1)C(Cl)(Cl)Cl (stereo not drawn) was read as CYP2C19 inhib 31, Cav3 T inh -5.7*, CYP2C9 inhib 47, CYP2C19 act 0.7 and CYP2C9 activ 0.5.
Cc1ccc(N(C(=O)c2cccs2)C2C=CS(=O)(=O)C2)cc1 (stereo not drawn) was read as CYP2C19 inhib 16, Cav3 T inh 1.8, CYP2C9 inhib -3, CYP2C19 act 0.8 and CYP2C9 activ 1.
Screening COc1ccc(C)cc1NC(=O)CN1CCN(S(=O)(=O)c2ccc(F)cc2)CC1 returned CYP2C19 inhib 52*, Cav3 T inh 2.3, CYP2C9 inhib 23, CYP2C19 act 0.5 and CYP2C9 activ 0.8.
Screening CCS(=O)(=O)N1CCC(NC(C)=O)(c2ccccc2)CC1 returned CYP2C19 inhib -10, Cav3 T inh 0.65, CYP2C9 inhib -12, CYP2C19 act 1.1 and CYP2C9 activ 1.1.
Screening O=C(Cn1nnc(-c2ccccc2)n1)Nc1ccc2c(c1)OCO2 returned CYP2C19 inhib -14, Cav3 T inh -1.1, CYP2C9 inhib 12, CYP2C19 act 1.1 and CYP2C9 activ 0.9.
`C/C(Cl)=C\Cn1c(N2CCCCCC2)nc2c1c(=O)n(C)c(=O)n2C` gave CYP2C19 inhib 47, Cav3 T inh -2.7, CYP2C9 inhib 85*, CYP2C19 act 0.5 and CYP2C9 activ 0.1.
For COC(=O)c1ccccc1S(=O)(=O)N(Cc1cc2ccc(OC)cc2[nH]c1=O)CC1CCCO1 (stereo not drawn) the results were CYP2C19 inhib 38, Cav3 T inh 0.53, CYP2C9 inhib 90*, CYP2C19 act 0.6 and CYP2C9 activ 0.1.
For Cc1nc2c(C(=O)NCc3ccco3)cnn2c(C)c1Cc1ccc(F)cc1Cl the results were CYP2C19 inhib 14, Cav3 T inh 0.22, CYP2C9 inhib 4, CYP2C19 act 0.9 and CYP2C9 activ 1.
`CC(=O)c1ccc(NS(=O)(=O)c2ccc(C)cc2)cc1` gave CYP2C19 inhib 80*, Cav3 T inh -0.79, CYP2C9 inhib 80*, CYP2C19 act 0.2 and CYP2C9 activ 0.2.
`COc1cc(C(=O)N2CCC(NC(=O)C(Cc3ccccc3)NC(C)=O)CC2)cc(OC)c1OC` (stereo not drawn) gave CYP2C19 inhib 0, Cav3 T inh 1.8, CYP2C9 inhib -16, CYP2C19 act 1 and CYP2C9 activ 1.2.
CCC(=O)c1ccc(OCC(O)CN2CCN(C(c3ccccc3)c3ccccc3)CC2)cc1 (stereo not drawn) was read as CYP2C19 inhib 46, Cav3 T inh -2.7, CYP2C9 inhib 67*, CYP2C19 act 0.5 and CYP2C9 activ 0.3.
Screening COc1ccc(NC(C)c2cc(Cl)ccc2O)cc1 (stereo not drawn) returned CYP2C19 inhib 58*, CYP2C9 inhib 49, CYP2C19 act 0.4 and CYP2C9 activ 0.5.
For O=C(O)c1cccc(S(=O)(=O)Nc2ccc3c(c2)OCO3)c1 the results were CYP2C19 inhib 0, Cav3 T inh -1.4, CYP2C9 inhib -6, CYP2C19 act 1 and CYP2C9 activ 1.1.
COc1cccc2c(=O)n(CC(=O)N3CCN(c4ccccc4)CC3)ccc12 was read as Cav3 T inh 0.47.
O=C(OCc1cc2ccccc2[nH]c1=O)c1ccccc1 was read as CYP2C19 inhib 59*, Cav3 T inh -0.76, CYP2C9 inhib 44, CYP2C19 act 0.4 and CYP2C9 activ 0.6.
`CC(C)(C)c1csc(NC(=O)CSc2nc3ccccc3c(=O)[nH]2)n1` gave CYP2C19 inhib 67*, Cav3 T inh 1.2, CYP2C9 inhib 94*, CYP2C19 act 0.3 and CYP2C9 activ 0.1.
Screening CC(=O)Nc1ccc(NC(=O)CSc2nccn2Cc2ccccc2)cc1 returned CYP2C19 inhib 17, Cav3 T inh -0.057, CYP2C9 inhib 12, CYP2C19 act 0.8 and CYP2C9 activ 0.9.
